# Screening data from PubChem.
# PABP polyA inh – PABP poly(A) RNA binding inhibitors, primary screen, biochemical, fluorescence polarization, uHTS; Polyadenylate-binding protein 1 (Homo sapiens), P11940; inhibition, % at 35 µM; 290,000 tested, 1% active;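 also: calls also rest on retests at 20 µM and on dose response follow-up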
# CendR NRP1 mod – modulators of CendR peptide binding to NRP-1, primary screen, biochemical, fluorescence polarization, uHTS; FAM-RPARPAR peptide binding to NRP-1; inhibition, % at 25 µM; 360,000 tested, 0.85% active; AID 602438, 2012;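 active = inhibition or corrected inhibition above about 18%, plus a signal ratio from 0.5 to 1.5, limit read from the data, passing the limit was not always enough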
# MLLE-PAM2 inh – inhibitors of PABP1 MLLE–PAM2 peptide binding, primary screen, biochemical, fluorescence polarization, FITC-PAM2, GST-MLLE; inhibition, % at 20 µM; 360,000 tested, 0.36% active; AID 588489, 2011; in the data active = inhibition above about 35%, passing the limit was not always enough;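 also: plate controls were DMSO wells with GST-MLLE for no effect and wells lacking GST-MLLE protein for full effect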
# eIF4H inh – human eIF4H binding inhibitors, primary screen, translation initiation inhibitor project, biochemical, uHTS, fluorescence polarization. eIF4H fluorescence polarization binding assay. AID 2012, 2009. inhibition, % at 35 µM. 290,000 tested, 0.94% active. Eukaryotic translation initiation factor 4H (Homo sapiens), Q15056;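 also: calls also rest on retests at 20 µM and on dose response follow-up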
# Numbers without * were called inactive; ? = inconclusive; nt = no result shown; + = active, no number. An excerpt weighted towards active compounds, which were near 2.1% of everything screened. Unless noted, no rule for the calls is given here.
SMILES,PABP polyA inh,CendR NRP1 mod,MLLE-PAM2 inh,eIF4H inh
CC(C)c1nnc(NC(=O)Cc2cccs2)s1,-12.4,6.8,-0.3,7.0
O=C(O)c1cc(NCc2ccc(F)cc2)ccc1N1CCOCC1,2.9,46.3*,16.5,6.0
CN(C)S(=O)(=O)c1cccc(-c2nn(-c3ccccc3)cc2/C=C2\SC(=S)NC2=O)c1,+,-139.8,-82.4,?
CC[C@@H](C)[C@@H](C(=O)N1CCN(C(=O)OC(C)(C)C)CC1)n1cc(CCCN=C(NC(=O)OC(C)(C)C)NC(=O)OC(C)(C)C)nn1,-6.8,26.2*,-12.0,-2.8
CCCN(CC(=O)Nc1cc(Cl)cc(Cl)c1)CC(=O)Nc1ccc(F)c(F)c1F,13.0,-16.9,0.0,4.9
COc1ccc(N2CCN(C3CCCN(C(=O)CN4CCCCC4=O)C3)CC2)cc1 (stereo not drawn),-0.4,-1.6,10.9,-1.6
CC1(OC(=O)C2CCCC2)C(=O)C=C2C=C(c3ccsc3)N(CCc3ccccn3)C=C2C1=O (stereo not drawn),45.2*,9.5,17.9,96.8
CCCc1nc2sc3ccccc3c(=O)c2c(=O)n1Cc1ccco1,48.8*,-32.7,27.1,64.0*
O=C(O)CCN1C(=O)/C(=C\c2ccc(-c3nc4ccccc4s3)o2)SC1=S,92.5*,-103.7,-78.6,101.3*
COn1c2c(c3c4nonc4ccc31)CCCC2,63.0*,-10.2,24.1,25.8
C[C@]12C(=O)N(c3ccc(F)cc3)C(=O)N1[C@@H]1c3ccccc3OC[C@@H]1[C@H]2c1ccccc1,0.4,3.3,-5.5,-6.3
CCOC(=O)N1CCN(C(=O)CNC(=O)c2ccc(Br)cc2)CC1,-12.1,26.9*,5.2,-2.5
COc1ccc(-c2cc(C#N)nc(Cl)n2)cc1,-1.6,-0.6,-8.5,-2.3
CCN1C[C@@H]2[C@@H]3C(=O)N(Cc4ccccc4)C(=O)[C@@H]3[C@](CC)(C1=O)N2C(=O)c1ccc(C(F)(F)F)cc1,nt,29.6*,-6.6,nt
NC(=O)CC(NC(=O)OCc1ccccc1)C(=O)O (stereo not drawn),6.2,31.0*,8.1,0.1
COc1ccc(N2C(=O)CC(N3CCN(c4ccc(Cl)cc4)CC3)C2=O)cc1 (stereo not drawn),-8.8,8.2,-3.8,-0.9
O=c1[nH]c2cc3c(cc2cc1CN(Cc1nnnn1CC1CCCO1)C1CCCCC1)OCO3 (stereo not drawn),31.0,14.5,72.5,24.1
COc1cc(NC(=O)COc2cccc(C)c2C)ccc1NC(=O)c1ccco1,10.2,-7.5,-8.8,5.5
C=CS(=O)(=O)N(Cc1ccc(Cl)c(Cl)c1)C[C@@H](O)CO,nt,5.0,2.4,nt
O=C(CSc1ccc(-c2ccccn2)nn1)c1ccc([N+](=O)[O-])cc1,-15.2,-6.1,26.2,-4.4
Oc1ccccc1/C=C/c1noc(-c2ccccc2O)n1,52.4*,12.7,12.1,3.1
O=C1/C(=C/c2cccnc2)SC(=S)N1c1ccc(O)cc1,13.0,-4.8,27.7,-8.6
O=C(O)c1cc(O)c2c(c1)[C@H]([C@H]1c3cc(C(=O)O)cc(O)c3C(=O)c3c(O[C@@H]4O[C@H](CO)[C@@H](O)[C@H](O)[C@H]4O)cccc31)c1cccc(OC3O[C@H](CO)[C@@H](O)[C@H](O)[C@H]3O)c1C2=O (stereo partly drawn),nt,-13.5,51.9*,nt
CCN(CC)S(=O)(=O)c1cccc(C(=O)NC(Cc2c[nH]c3ccccc23)c2nnc3n2CCCCC3)c1 (stereo not drawn),-4.9,25.8*,-2.6,1.4
O=C(NC(=S)Nc1nc(-c2ccccc2)cs1)c1cncc(Br)c1,3.9,-7.0,45.2*,-11.5
SMILES,PABP polyA inh,CendR NRP1 mod,MLLE-PAM2 inh,eIF4H inh
CCCCCCCN1CCC(=O)N([C@H](CO)Cc2ccccc2)CC1,9.6,11.4,-14.4,1.2
Cn1c(N)c(C(=O)COC(=O)c2cc(-c3ccco3)nc3ccccc23)c(=O)n(C)c1=O,21.2*,-34.0,6.2,?
CCn1c(NC(=O)/C=C/c2ccc(F)cc2)nc2ccccc21,1.0,4.1,-6.9,-7.1
Cc1nn(C)c(C)c1N1C(=O)c2cccc3c(Br)ccc(c23)C1=O,27.8,-5.2,15.6,14.2
Cc1cc(C(=O)CSc2n[nH]c(N)n2)c(C)n1-c1ccc(F)cc1,6.2*,-8.8,-7.5,76.2*
COCCNC(=O)[C@@H]1CSC2c3ccc(OC)c(OC)c3C(=O)N21 (stereo partly drawn),-0.2,-1.3,23.9,-1.9
CNc1nc(-c2ccccc2)cc(C(F)(F)F)c1C#N,82.7*,-7.4,8.4,96.0*
CC(O)[C@H]1CC[C@H]2[C@@H]3CC[C@H]4C[C@@H](O)CC[C@]4(C)[C@H]3C(=O)C[C@]12C (stereo partly drawn),nt,25.7*,2.9,nt
Cn1nccc1C(=O)N1CCN(C23CC4CC(CC(C4)C2)C3)CC1,-1.0,30.9*,3.3,-11.4
Cc1ccc(N2C(=O)CC(Sc3ccccc3C(=O)O)C2=O)cc1 (stereo not drawn),-4.2,1.2,50.0*,1.1
COc1cccc2c1OCC/C2=N\NC(=O)COc1ccccc1C,0.7,31.8*,-18.1,2.8
COc1ccc(-c2c(C3=CCCCC3)oc3ccc(-c4ccc5c(c4)OCO5)cc23)cn1,nt,0.0,-6.0,nt
CC(=O)Nc1ccc(C(=O)N2CCCCC2c2cc(C(=O)Nc3ccccc3Cl)no2)cc1 (stereo not drawn),nt,24.2*,7.5,nt
Cc1ccc(OCC(=O)N2CCN(S(=O)(=O)c3ccccc3)CC2)c([N+](=O)[O-])n1,104.0*,7.5,-7.8,?
O=C(NNC(=O)c1ccccc1F)c1ccc2nc[nH]c2c1,13.1,12.4,-11.1,22.7
COc1ccc(C(=O)COC(=O)c2cccnc2Cl)c(OC)c1,1.5,-12.3,-15.0,58.7*
Cc1ccc(OCC(=O)Nc2ccc(S(=O)(=O)N3CCCC3)cc2)cc1,7.7,5.3,-13.5,2.4
CCCC(C)(C)C(=O)N1CCC1(C)C(=O)NS(=O)(=O)c1ccccc1Cl (stereo not drawn),nt,-0.9,3.9,nt
COc1ccc(/C(C)=N\NC(=O)CSc2nnc(C)s2)cc1,11.5,-16.5,48.2*,-7.8
COc1ccc(C(=O)c2coc3c2C(=O)C(=O)c2ccccc2-3)cc1,17.9,25.2*,3.5,7.7
O=C(NC(=S)Nc1ccccc1)c1csnn1,13.9,-0.9,36.9*,1.5
O=C(CSc1ccc2nnc(-c3cccnc3)n2n1)Nc1ccc(F)cc1F,16.2,-1.0,-1.5,10.2
Cc1cnc(C)c(Nc2nc(C(N)Cc3ccc(C(F)(F)F)cc3)cs2)n1 (stereo not drawn),nt,-3.9,-8.5,nt
CC(OC(=O)c1ccc2c(=O)n3c(nc2c1)CCC3)C(=O)Nc1ccc(C(N)=O)cc1 (stereo not drawn),nt,17.3,-2.9,nt
COC(=O)c1cc2ccccc2c(-c2c(OC)c(C(=O)OC)cc3ccccc23)c1OC,21.4,0.0,-14.7,14.4
SMILES,PABP polyA inh,CendR NRP1 mod,MLLE-PAM2 inh,eIF4H inh
CN(C)CCNC(=O)C1Cc2c(-c3ccccc3Oc3ccccc3)ccnc2O1 (stereo not drawn),nt,-2.3,-1.6,nt
Cc1ccc(C(=O)N2CCN(C34CC5CC(CC(C5)C3)C4)CC2)o1,-6.1,24.8*,-0.6,7.5
CCCc1ccc(OCc2ccc(C(=O)N3CCSCC3)o2)cc1,1.3,7.5,-2.7,1.1
CCN(CC)C(=O)CSC(Nc1ccc(F)cc1)=C(C#N)C#N,13.1,-121.0,-102.3,27.0
Cc1nc2scc(-c3ccccc3)c2c(=O)n1N=C1C=CC(=O)C=C1,20.5*,nt,nt,71.4*
CN(C)S(=O)(=O)N1CCCC(C(=O)c2ccc(-c3ccccc3)c(F)c2)C1 (stereo not drawn),-7.7,20.0*,9.4,-7.8
COc1ccc(CN2C[C@@H](CO)O[C@@H](n3cnc4c(N5CCN(c6ccccc6)CC5)ncnc43)C2)cc1,nt,3.8,6.4,nt
C[C@@]12CCC3[C@@](CCC4[C@@]3(C)CCC[C@@]4(C)C(=O)N3CCCCC3)(CC1=O)C2 (stereo partly drawn),nt,-10.4,14.6,nt
